These results are taken from PubChem BioAssay (NCATS).

Assay [1] has as its target Voltage-gated inwardly rectifying potassium channel KCNH2 (Homo sapiens) (UniProt Q12809). Briefly: qHTS Assay for Small Molecule Inhibitors of the Human hERG Channel Activity (AID 588834).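 Note: top concentration of the series differs between compounds; % is set by controls: 0 for no effect and ±100 for the full control effect; lower thallium flux fluorescence means stronger hERG block; nearly all actives have a fitted effect of over 50% in size.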 The method in brief:
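Concentration-response qHTS measuring drop in thallium-sensitive dye signal. U2OS cells carrying BacMam hERG; compound exposure ~10 min, then stimulation buffer and 2 min read at 1 sec intervals.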
On the technique in general: Quantitative high-throughput screening tests each substance at several concentrations.

For assay [2], the target named is Glucocorticoid receptor (Homo sapiens) (UniProt P04150). In words: qHTS assay for small molecule agonists of glucocorticoid receptor signaling (AID 588532; active = well fitted curve in the direction sought with a large enough effect in the signal ratio, with a control signal flat; the % refers to the signal ratio;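 note: 100% = dexamethasone at 0.1 µM and 0% = DMSO only wells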). To be noted: HeLa MMTV-bla, beta-lactamase ratio, agonist, 18 h; stronger effect = higher value; percent of dexamethasone control, DMSO zero. The method in brief: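 Stimulation of a glucocorticoid response element-driven beta-lactamase gene was measured in HeLa cells. Responses were scaled between DMSO basal and 0.1 uM dexamethasone, then fitted for half-maximal stimulation.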
Sequence of Glucocorticoid receptor (Homo sapiens) (P04150 whole entry, looked up): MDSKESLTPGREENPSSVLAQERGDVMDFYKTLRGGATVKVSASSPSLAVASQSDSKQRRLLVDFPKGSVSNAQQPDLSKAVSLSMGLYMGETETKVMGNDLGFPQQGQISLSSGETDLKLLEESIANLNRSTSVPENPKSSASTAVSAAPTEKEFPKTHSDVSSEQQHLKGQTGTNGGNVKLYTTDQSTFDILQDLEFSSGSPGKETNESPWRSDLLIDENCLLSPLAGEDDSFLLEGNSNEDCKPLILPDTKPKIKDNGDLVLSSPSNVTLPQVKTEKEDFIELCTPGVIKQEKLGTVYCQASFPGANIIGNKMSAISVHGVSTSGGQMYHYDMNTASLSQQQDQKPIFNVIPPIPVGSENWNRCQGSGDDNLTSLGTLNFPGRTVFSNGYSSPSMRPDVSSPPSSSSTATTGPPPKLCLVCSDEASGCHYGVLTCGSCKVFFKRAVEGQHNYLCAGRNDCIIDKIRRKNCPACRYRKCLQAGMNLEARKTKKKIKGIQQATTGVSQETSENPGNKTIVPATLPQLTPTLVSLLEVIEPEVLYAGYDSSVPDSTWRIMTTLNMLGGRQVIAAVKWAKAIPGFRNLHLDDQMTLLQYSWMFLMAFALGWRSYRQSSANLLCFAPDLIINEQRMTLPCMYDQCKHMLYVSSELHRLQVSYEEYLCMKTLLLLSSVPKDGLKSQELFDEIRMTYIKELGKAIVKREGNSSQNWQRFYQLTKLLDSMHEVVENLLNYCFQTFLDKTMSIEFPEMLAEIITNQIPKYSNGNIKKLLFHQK

The target is the same in assay [3]. In words: qHTS assay for small molecule antagonists of glucocorticoid receptor signaling (AID 588533; active = well fitted inhibition curve with a large enough effect in the signal ratio, with a control signal flat, not every such curve was filed as active; the % refers to the signal ratio;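 note: cells stimulated with 2 nM dexamethasone as agonist; % is set by controls: 0 for no effect and ±100 for the full control effect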). In a few lines:
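Antagonist-mode qHTS: compound titrations added to GRE-bla HeLa cells, then dexamethasone 2 nM final; 18 h, 37 C. CCF4 FRET fluorescence normalized to dexamethasone and DMSO; IC50 from Hill fit.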

Assay [4] is described as follows: qHTS assay for small molecule antagonists of peroxisome proliferator-activated receptor delta signaling (AID 588535; active = well fitted inhibition curve with a large enough effect in the signal ratio, with a control signal flat, not every such curve was filed as active; the % refers to the signal ratio;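 for max response: cells co-treated with a PPAR-delta agonist as stimulator during compound exposure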). To be noted: HEK293T PPARd-UAS-bla, beta-lactamase FRET ratio, 18 h; 460 nm channel. In a few lines: (§1)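 Reporter: UAS-bla under PPAR-delta response element, HEK293T host. Medium: 2% charcoal/dextran FBS. Dosing: titration, 18 hrs, 37 C. Detection: CCF4, 2 hrs RT, 405 ex/460 and 530 em.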

Assay [5] concerns the target Peroxisome proliferator-activated receptor delta (Homo sapiens) (UniProt Q03181). Described as above. In a few lines:
as §1

The target of assay [6] is Peroxisome proliferator-activated receptor gamma (Homo sapiens) (UniProt P37231). Briefly: qHTS assay for small molecule agonists of peroxisome proliferator-activated receptor gamma signaling (AID 588536; active = well fitted curve in the direction sought with a large enough effect in the signal ratio, with a control signal flat, not every such curve was filed as active; the % refers to the signal ratio;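 note: 0% = DMSO basal wells and 100% = rosiglitazone at 2 µM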). In a few lines:
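HEK293 UAS-bla reporter line, 1% charcoal/dextran FBS; titration, 16 h, 37 C; CCF4 loading 2 h RT; fluorescence 460/530 nm. Normalized to rosiglitazone 2 uM = 100%, DMSO = 0%.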

Assay [7] addresses Vitamin D3 receptor (Homo sapiens) (UniProt P11473). In words: qHTS assay for small molecule antagonists of vitamin D receptor signaling (AID 588541; calls by dose curve;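 note: receptor activated by calcitriol during compound treatment; series mostly up to about 77 µM; % is set by controls: 0 for no effect and ±100 for the full control effect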). The method in brief:
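VDR-UAS-bla HEK293T cells (2000/well, 2% charcoal-stripped FBS) were treated with titrated compounds plus 1-alpha,25-dihydroxyvitamin D3 (50 nM or 3 nM final) for 16 h at 37 C. CCF4 beta-lactamase fluorescence was read; Hill fits gave IC50.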

Assay [8] is described as follows: qHTS assay for small molecule agonists of retinoid X receptor alpha signaling (AID 588544; calls by dose curve;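 for activation: 0% = DMSO basal wells and 100% = reference agonist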). To be noted: HEK293T RXRa-UAS-bla, beta-lactamase reporter, 18 h; 530 nm emission.
Assay [9] has as its target Retinoic acid receptor RXR-alpha (Homo sapiens) (UniProt P19793). Described as above.
The target in assay [10] is Thyroid hormone receptor beta (Homo sapiens) (UniProt P10828). In words: qHTS assay for small molecule agonists of thyroid hormone receptor beta signaling (AID 588545; calls by dose curve). In a few lines:
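Agonist-mode beta-lactamase reporter assay, HEK 293 cells, 2% charcoal/dextran FBS; cells plated 4 hrs, compound 18 hrs at 37 C, CCF4 2 hrs RT. Normalized to 10 nM T3 (100%) and DMSO (0%); Hill fit gives EC50, efficacy.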

Assay [11] is described as follows: qHTS assay for small molecule antagonists of retinoid X receptor alpha signaling (AID 588546; active = well fitted inhibition curve with a large enough effect in the signal ratio, with a control signal flat, not every such curve was filed as active; the % refers to the signal ratio;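 note: cells stimulated with 9-cis-retinoic acid as agonist; % is set by controls: 0 for no effect and ±100 for the full control effect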). To be noted: HEK293T RXRa-UAS-bla, beta-lactamase ratio, antagonist mode; measured here: W530 green channel, cytotoxicity proxy. In a few lines: (§2)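 Beta-lactamase reporter inhibition, read as CCF4 fluorescence ratio (ex 405, em 460/530 nm) after 2 h at RT. HEK293T UAS-bla cells, 2500/well, were stimulated with 9-cis-RA at 500 or 100 nM final alongside test compound for 18 h at 37 C.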

For assay [12], the target named is Retinoic acid receptor RXR-alpha (Homo sapiens) (UniProt P19793). The description is as above. To be noted: HEK293T RXRa-UAS-bla, beta-lactamase ratio, antagonist mode. The method in brief:
as §2

Assay [13] concerns the target Thyroid hormone receptor beta (Homo sapiens) (UniProt P10828). Briefly: qHTS assay for small molecule antagonists of thyroid hormone receptor beta signaling (AID 588547; active = well fitted inhibition curve with a large enough effect in the signal ratio, with a control signal flat, not every such curve was filed as active; the % refers to the signal ratio;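 note: cells stimulated with 0.4 nM T3 agonist during compound exposure; series mostly up to about 77 µM; % is set by controls: 0 for no effect and ±100 for the full control effect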). To be noted: TR-UAS-bla HEK293, beta-lactamase ratio, antagonist mode, 18 h. In a few lines:
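TR-UAS-bla GripTite HEK293 cells in 2% charcoal/dextran FBS medium were preincubated 4 h at 37 C, given compound (0.59 nM to 92 uM) plus 0.4 nM T3 (final) for 18 h, then CCF4 for 2 h at RT; Hill fit gave IC50.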

In assay [14] the target is Luciferin 4-monooxygenase (Photinus pyralis) (UniProt P08659). In words: Biochemical firefly luciferase enzyme assay for NPC (AID 624030).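 Note: purified P. pyralis luciferase at 10 nM with luciferin and ATP substrate; series mostly up to about 59 µM; 0% = DMSO and -100% = full luciferase inhibition by PTC124 control; nearly all actives have a fitted effect of over 70% in size.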 The method in brief: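 Counter-screen for direct inhibition of the luciferase enzyme by approved-drug library compounds, run at 10 nM enzyme in 50 mM Tris acetate (final). Luminescence was read within 5 min of enzyme-buffer addition and normalized to PTC124 versus DMSO (0%).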
Sequence of Luciferin 4-monooxygenase (Photinus pyralis) (P08659 whole entry, looked up): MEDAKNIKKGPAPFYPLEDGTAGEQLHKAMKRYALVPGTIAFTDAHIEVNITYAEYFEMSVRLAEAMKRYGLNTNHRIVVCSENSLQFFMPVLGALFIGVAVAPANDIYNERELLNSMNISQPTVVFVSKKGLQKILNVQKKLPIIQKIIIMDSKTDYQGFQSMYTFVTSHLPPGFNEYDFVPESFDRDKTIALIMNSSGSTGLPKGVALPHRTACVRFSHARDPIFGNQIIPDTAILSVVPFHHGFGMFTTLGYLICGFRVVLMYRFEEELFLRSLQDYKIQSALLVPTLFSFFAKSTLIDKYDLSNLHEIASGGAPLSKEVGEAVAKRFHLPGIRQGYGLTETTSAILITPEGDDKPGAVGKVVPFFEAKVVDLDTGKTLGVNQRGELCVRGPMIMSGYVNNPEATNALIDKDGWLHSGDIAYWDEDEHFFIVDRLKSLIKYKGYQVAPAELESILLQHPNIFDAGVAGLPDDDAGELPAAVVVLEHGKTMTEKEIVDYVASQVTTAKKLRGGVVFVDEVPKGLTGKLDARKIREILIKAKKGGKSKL

A short description of assay [15]: S16 Schwann cell viability assay (CellTiter-Glo assay) (AID 624031).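 Note: cellular ATP luminescence as a viability measure; series mostly up to about 58 µM; plate controls were DMSO-treated cells for no effect and cell-free wells for full effect; nearly all actives have a fitted effect of over 70% in size.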 The method in brief:
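This viability control uses native rat S16 Schwann cells grown in DMEM plus 10% FBS. After a 24 h compound treatment at 37 °C, CellTiter-Glo luminescence reports ATP content, scaled against DMSO-treated and cell-free wells.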
(In general: Cellular ATP, detected with luciferase, serves as a proxy for viable cell number.)

Assay [16] is described as follows: S16 Schwann cell PMP22 intronic element firefly luciferase assay (AID 624032).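 Note: series mostly up to about 58 µM; plate controls were DMSO for no effect and PTC124 positive control mean for full effect; nearly all actives have a fitted effect of over 30% in size.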 The method in brief: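 Rat S16 Schwann cells stably carrying a PMP22 intronic element-driven Fluc reporter were seeded overnight, then exposed to compounds for 24 h at 37 °C. Luminescence was normalized to PTC124 (positive control) and DMSO (0% activity).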
A short description of assay [17]: S16 Schwann cell PMP22 intronic element beta-lactamase assay (AID 624044; calls by dose curve;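 note: 0% = DMSO and -100% = potassium clavulanate positive control; nearly all actives have a fitted effect of over 15% in size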). In a few lines: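 Rat S16 Schwann cells with beta-Lac driven by a PMP22 intronic element, compound-treated 24 h at 37 °C. LiveBLAzer FRET B/G read: 460 nm normalized to potassium clavulanate vs DMSO; 535 nm FRET as viability; concentration-effect curves classified.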
Assay [18] has as its target Peroxisome proliferator-activated receptor gamma (Homo sapiens) (UniProt P37231). In words: qHTS assay for small molecule antagonists of peroxisome proliferator-activated receptor gamma signaling (AID 588537; active = well fitted inhibition curve with a large enough effect in the signal ratio, with a control signal flat, not every such curve was filed as active; the % refers to the signal ratio;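 note: reporter cells co-stimulated with 50 nM rosiglitazone agonist during compound treatment; % of control where 0% means no effect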). In a few lines: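 We seeded GeneBLAzer HEK293 reporter cells at 3000 per well, allowed 6-6.5 h attachment at 37 C, then co-treated with test compound titrations and 50 nM rosiglitazone overnight (16 h). Inhibition was quantified from 460/530 nm emission ratios.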

Assay [19] in a line: qHTS of Trypanosoma Brucei Inhibitors: LOPAC Validation (AID 624147). Note: 0% is about no effect. The method in brief:
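Screened from lowest to highest concentration, compounds were pinned into TbPYK/substrate mixtures, and ADP (130 uM final) was added. Plates sat at room temperature for 45 min prior to Kinase-Glo Plus detection by luminescence.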

The target in assay [20] is Glucagon-like peptide 1 receptor (Homo sapiens) (UniProt P43220). In words: qHTS of GLP-1 Receptor Agonists: LOPAC Validation (AID 624148).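 Note: 0% is about no effect; higher luminescence signal means agonism.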 In a few lines:
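HEK293 cells stably co-expressing a cAMP-responsive luciferase reporter and a hypersensitive GLP-1R were plated 12 h at 37 °C and exposed to compounds for 4-6 hr at 37 °C, 5% CO2. Luminescence was read 12 min after adding detection reagent.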

Where “and” joins values, the source holds several entries; their conditions need not be identical. Equal entries are not always repeated. Inconclusive results are not listed. Calls of active or inactive are those of the source. Unless noted, calls come from the whole dose curve; as a rule, active = well fitted curve in the direction sought with a large enough effect; inconclusive = small, poorly fitted or top-dose-only effect, or another doubt; inactive = no such curve, though single readings can be large; an effect the other way counts as inactive or inconclusive.

Sequence of Peroxisome proliferator-activated receptor gamma (Homo sapiens) (P37231 whole entry, looked up): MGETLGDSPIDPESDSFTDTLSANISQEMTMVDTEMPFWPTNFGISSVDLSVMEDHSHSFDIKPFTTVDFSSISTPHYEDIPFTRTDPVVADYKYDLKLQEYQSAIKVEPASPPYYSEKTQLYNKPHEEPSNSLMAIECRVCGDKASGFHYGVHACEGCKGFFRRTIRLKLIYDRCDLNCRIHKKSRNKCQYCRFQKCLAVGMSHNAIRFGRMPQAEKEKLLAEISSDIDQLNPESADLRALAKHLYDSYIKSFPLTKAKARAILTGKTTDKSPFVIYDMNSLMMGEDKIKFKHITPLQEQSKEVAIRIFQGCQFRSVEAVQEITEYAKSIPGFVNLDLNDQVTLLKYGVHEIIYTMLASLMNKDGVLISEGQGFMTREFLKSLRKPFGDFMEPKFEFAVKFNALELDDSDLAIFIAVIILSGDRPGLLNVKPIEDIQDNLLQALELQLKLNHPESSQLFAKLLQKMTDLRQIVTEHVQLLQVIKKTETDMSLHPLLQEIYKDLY
Sequence of Retinoic acid receptor RXR-alpha (Homo sapiens) (P19793 whole entry, looked up): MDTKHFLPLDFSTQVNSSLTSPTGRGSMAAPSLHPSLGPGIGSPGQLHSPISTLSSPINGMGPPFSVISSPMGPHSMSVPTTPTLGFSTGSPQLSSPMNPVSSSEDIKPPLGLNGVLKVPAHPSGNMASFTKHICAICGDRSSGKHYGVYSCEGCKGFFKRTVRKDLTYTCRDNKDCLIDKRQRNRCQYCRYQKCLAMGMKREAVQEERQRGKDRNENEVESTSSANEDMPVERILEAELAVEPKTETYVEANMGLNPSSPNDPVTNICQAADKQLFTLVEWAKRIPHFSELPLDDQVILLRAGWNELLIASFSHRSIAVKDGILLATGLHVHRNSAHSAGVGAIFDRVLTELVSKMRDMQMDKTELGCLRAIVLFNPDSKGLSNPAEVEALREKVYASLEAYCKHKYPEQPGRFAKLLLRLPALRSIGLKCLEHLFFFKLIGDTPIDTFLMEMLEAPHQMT
Sequence of Peroxisome proliferator-activated receptor delta (Homo sapiens) (Q03181 whole entry, looked up): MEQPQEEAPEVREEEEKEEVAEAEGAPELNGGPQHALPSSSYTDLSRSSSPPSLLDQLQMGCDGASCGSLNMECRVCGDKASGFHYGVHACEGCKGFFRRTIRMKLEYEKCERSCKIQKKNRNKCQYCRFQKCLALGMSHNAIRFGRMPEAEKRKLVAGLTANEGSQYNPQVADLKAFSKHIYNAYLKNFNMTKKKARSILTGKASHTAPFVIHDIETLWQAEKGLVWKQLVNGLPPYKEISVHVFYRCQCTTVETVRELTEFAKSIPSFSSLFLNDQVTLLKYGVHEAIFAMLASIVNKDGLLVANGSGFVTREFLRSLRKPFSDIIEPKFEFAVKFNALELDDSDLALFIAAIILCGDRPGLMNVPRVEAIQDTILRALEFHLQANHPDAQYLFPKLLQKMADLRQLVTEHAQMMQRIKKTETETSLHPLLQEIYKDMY
Sequence of Vitamin D3 receptor (Homo sapiens) (P11473 whole entry, looked up): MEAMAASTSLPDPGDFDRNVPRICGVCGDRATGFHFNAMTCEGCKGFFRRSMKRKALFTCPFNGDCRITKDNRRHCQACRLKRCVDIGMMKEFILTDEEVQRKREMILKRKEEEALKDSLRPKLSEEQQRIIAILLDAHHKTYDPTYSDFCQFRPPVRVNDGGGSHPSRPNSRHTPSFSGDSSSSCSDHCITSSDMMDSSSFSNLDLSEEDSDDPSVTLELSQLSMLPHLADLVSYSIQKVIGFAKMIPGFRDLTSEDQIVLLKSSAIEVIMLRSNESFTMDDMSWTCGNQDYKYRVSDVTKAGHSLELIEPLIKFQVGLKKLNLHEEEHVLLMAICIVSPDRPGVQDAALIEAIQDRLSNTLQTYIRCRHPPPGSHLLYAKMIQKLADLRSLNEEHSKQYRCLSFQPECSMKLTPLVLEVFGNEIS
Sequence of Voltage-gated inwardly rectifying potassium channel KCNH2 (Homo sapiens) (Q12809 whole entry, looked up): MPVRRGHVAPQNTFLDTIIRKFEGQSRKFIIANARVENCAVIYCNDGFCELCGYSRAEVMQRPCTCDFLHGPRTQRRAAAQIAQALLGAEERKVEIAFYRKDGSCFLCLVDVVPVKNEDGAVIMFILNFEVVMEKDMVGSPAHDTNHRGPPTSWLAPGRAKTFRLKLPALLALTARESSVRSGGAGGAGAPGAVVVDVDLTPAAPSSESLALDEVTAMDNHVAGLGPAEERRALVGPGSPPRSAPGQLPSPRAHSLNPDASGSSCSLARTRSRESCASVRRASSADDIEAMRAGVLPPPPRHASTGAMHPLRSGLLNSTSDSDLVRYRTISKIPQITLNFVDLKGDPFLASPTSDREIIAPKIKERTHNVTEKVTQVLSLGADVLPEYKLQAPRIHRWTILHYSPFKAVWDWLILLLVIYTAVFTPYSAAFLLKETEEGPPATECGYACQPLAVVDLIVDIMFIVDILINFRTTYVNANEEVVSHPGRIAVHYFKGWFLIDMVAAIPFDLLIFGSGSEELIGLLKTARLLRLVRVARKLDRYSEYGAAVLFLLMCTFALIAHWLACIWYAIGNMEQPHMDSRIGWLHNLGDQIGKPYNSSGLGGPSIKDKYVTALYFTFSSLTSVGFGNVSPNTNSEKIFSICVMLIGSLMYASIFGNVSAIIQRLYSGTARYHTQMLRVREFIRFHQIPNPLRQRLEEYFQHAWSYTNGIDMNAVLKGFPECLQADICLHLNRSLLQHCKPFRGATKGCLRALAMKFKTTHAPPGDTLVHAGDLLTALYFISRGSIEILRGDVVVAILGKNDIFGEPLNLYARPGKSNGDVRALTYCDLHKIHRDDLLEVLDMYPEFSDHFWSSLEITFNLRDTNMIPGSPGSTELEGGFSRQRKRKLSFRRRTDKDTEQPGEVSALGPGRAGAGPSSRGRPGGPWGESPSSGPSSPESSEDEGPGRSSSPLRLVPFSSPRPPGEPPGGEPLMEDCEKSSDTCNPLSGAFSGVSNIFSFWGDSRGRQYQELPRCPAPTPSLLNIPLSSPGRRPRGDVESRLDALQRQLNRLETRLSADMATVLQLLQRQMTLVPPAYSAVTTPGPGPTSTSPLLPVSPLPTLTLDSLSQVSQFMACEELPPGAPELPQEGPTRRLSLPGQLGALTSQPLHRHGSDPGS
Sequence of Thyroid hormone receptor beta (Homo sapiens) (P10828 whole entry, looked up): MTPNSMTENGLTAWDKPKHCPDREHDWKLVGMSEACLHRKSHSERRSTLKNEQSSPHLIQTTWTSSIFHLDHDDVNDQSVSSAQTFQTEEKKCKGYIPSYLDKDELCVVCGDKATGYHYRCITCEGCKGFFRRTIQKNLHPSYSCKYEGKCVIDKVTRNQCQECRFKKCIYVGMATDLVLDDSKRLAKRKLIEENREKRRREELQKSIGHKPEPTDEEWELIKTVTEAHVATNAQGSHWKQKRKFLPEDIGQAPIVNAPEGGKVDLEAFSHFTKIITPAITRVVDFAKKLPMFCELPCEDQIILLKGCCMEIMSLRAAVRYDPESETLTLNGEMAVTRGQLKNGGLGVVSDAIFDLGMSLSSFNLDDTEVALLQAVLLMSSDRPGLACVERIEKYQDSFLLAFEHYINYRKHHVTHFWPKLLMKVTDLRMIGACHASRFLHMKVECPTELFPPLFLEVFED

For the compound `CC(=O)[C@H]1CC[C@H]2[C@@H]3CC=C4C[C@@H](O)CC[C@]4(C)[C@H]3CC[C@]12C`, the Potency entry in assay [1] is “inactive”.

Turning to `Cc1ccnc2c1NC(=O)c1cccnc1N2C1CC1`, the activation in assay [2] was -5.33% (inactive). Moreover, the compound was classed as inactive in assay [3], in assay [5], in [6], in assay [7], in assay [9] and in [10]. Also, the max response in assay [4] was 14.9%; in [8], 12%; in assay [11], -4.35%; in [12], 11.4% (inactive). Moreover, the activity change % (negative = inhibition) in [13] was -3.97% (inactive). Besides, the Potency entry in [1], in assay [14], in [15] and in assay [16] was “inactive” in each case.

On to `CC1=NN(c2ccccc2)C(=O)C1`, for which the outcome in assay [3], in assay [5], in assay [6] and in assay [10] was inactive. The max response is -24.3% in assay [4], 3.18% in assay [11] and 23.1% (inactive) in assay [12]. Moreover, the activity change % (negative = inhibition) in assay [13] is -16% (inactive) and 3.19% (inactive). Further, the Potency entry in assay [1], in assay [14], in [15], in [16] and in assay [17] was “inactive” in each case.

`O=C(O)c1cc(=O)[nH]c(=O)[nH]1`: the activation in assay [2] is -4.81% (inactive). Further, the outcome in assay [6], in [9] and in assay [10] was inactive. For the same compound, the max response was 0.884% in assay [8], 2.15% in [11] and 5.81% (inactive) in [12]. For the same compound, in [13], the activity change % (negative = inhibition) was 1.95% (inactive). Moreover, the Potency result in assay [1], in [14], in assay [15] and in [16] was “inactive” each time.

Take `C[C@@H](CN1CC(=O)NC(=O)C1)N1CC(=O)NC(=O)C1`: in assay [1], the Potency result is “inactive”.

`Cc1onc(-c2ccccc2Cl)c1C(=O)N[C@@H]1C(=O)N2[C@@H]1SC(C)(C)[C@@H]2C(=O)O`: the Potency entry in [1] is “inactive”.

Consider `CS(=O)(=O)c1ccc([C@@H](O)[C@@H](CO)NC(=O)C(Cl)Cl)cc1`, for which the Potency result in [1] was “inactive”.

For the compound `COc1ccccc1OCC(O)COC(N)=O` (stereo not given), in assay [1], the Potency result is “inactive”.

In the case of `C[C@]12C=CC(=O)C=C1CC[C@@H]1[C@@H]2C(=O)C[C@@]2(C)[C@H]1CC[C@]2(O)C(=O)CO`, the compound was classed as inactive in assay [6], in assay [7], in assay [9] and in assay [10]. For the same compound, the max response is 13.7% in [8], 4.53% in assay [11] and -10.9% (inactive) in [12]. In addition, the activity change % (negative = inhibition) in assay [13] is -0.0632% (inactive). For the same compound, the Potency entry in assay [1], in assay [14], in assay [15], in assay [16] and in assay [17] was “inactive” in each case.

In the case of `CO[C@@H]1[C@@H](OC(N)=O)[C@@H](O)[C@H](Oc2ccc3c(O)c(NC(=O)c4ccc(O)c(CC=C(C)C)c4)c(=O)oc3c2C)OC1(C)C`, the Potency entry in [1] was “inactive”.

Turning to `CC(C)(C)NC(=O)[C@H]1CC[C@H]2[C@@H]3CC[C@H]4NC(=O)C=C[C@]4(C)[C@H]3CC[C@]12C`, the Potency result in assay [1] was “inactive”.

As for `S=P(N1CC1)(N1CC1)N1CC1`, in [2], the activation was -9.54% (inactive). The call in assay [3], in [5], in assay [6], in [7], in assay [9] and in assay [10] was inactive. The max response in assay [4] was 6.13%; in assay [8], -19.8%. In addition, the Potency entry in assay [18], in assay [1], in assay [14], in [15], in assay [16] and in assay [17] was “inactive” each time. The activity change % (negative = inhibition) in assay [13] was -0.913% (inactive).

Turning to `NS(=O)(=O)c1cc2c(cc1Cl)NC(C(Cl)Cl)NS2(=O)=O` (stereo not given), the Potency entry in assay [1] is “inactive”.

As for `COC(c1ccccc1)(c1ccccc1)[C@H](Oc1nc(C)cc(C)n1)C(=O)O`, the Potency entry in assay [1] is “inactive”.

As for `Nc1nc(N)c2nc(CNc3ccc(C(=O)NC(CCC(=O)O)C(=O)O)cc3)cnc2n1` (stereo not given), the activation in assay [2] was 7.7% (inactive). For the same compound, the result in [3], in assay [5], in assay [7], in assay [19] and in assay [20] was inactive. In addition, the max response in assay [4] was 44.5%. Further, the Potency result in assay [1], in assay [14], in [15] and in assay [17] was “inactive” throughout.
